About 2,000 (36%) of roughly 5,500 compounds were called active. Roughly 18% stayed inconclusive and do not appear here. Cut-off read from the data, not from the text of the source: active = normalized growth mostly below about 0.91 (no sharp cut-off); inconclusive = no clear call, values can overlap the other calls; inactive = mostly above about 0.92. The list shows a part of the results.
Assay: chemical genetic growth profiling, strain panel (AID 1159580);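 note: tested at 20 µM; growth read once vehicle control cultures reached saturation at 30 °C; 1 = growth at the plate median or of vehicle wells; lower values mean less growth of the strain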
Conditions: growth OD

Measured: normalized growth

Nc1c(Br)cc(Br)cc1CNC1CCC(O)CC1 (stereo not given)
inactive: S. cerevisiae deletion strains, locus YJR066W, strain TOR1, active compounds read low 0.936 | S. cerevisiae deletion strains, locus YKL009W, strain mrt4, active compounds read low 0.985 | S. cerevisiae deletion strains, locus YKL068W, active compounds read low 0.997 | S. cerevisiae deletion strains, locus YKL085W, strain MDH1 (second series), active compounds read low 1 | S. cerevisiae deletion strains, locus YKL085W, strain MDH1, active compounds read low 1 | S. cerevisiae deletion strains, locus YKL160W, strain elf1, active compounds read low 1 | S. cerevisiae deletion strains, locus YKL190W, strain CNB1, active compounds read low 1.01 | S. cerevisiae deletion strains, locus YKR001C, strain vps1, active compounds read low 0.994 | S. cerevisiae deletion strains, locus YKR026C, strain gcn3, active compounds read low 1.01 | S. cerevisiae deletion strains, locus YKR091W, strain srl3, active compounds read low 1.02 | S. cerevisiae deletion strains, locus YLL001W, strain dnm1, active compounds read low 1.02 | S. cerevisiae deletion strains, locus YLL026W, active compounds read low 1.01 | S. cerevisiae deletion strains, locus YLL041C, strain sdh2, active compounds read low 0.993 | S. cerevisiae deletion strains, locus YLR027C, strain aat2, active compounds read low 0.997 | S. cerevisiae deletion strains, locus YLR039C, strain RIC1, active compounds read low 1.03 | S. cerevisiae deletion strains, locus YLR058C, strain SHM2, active compounds read low 1 | S. cerevisiae deletion strains, locus YLR102C, strain apc9, active compounds read low 1.01 | S. cerevisiae deletion strains, locus YLR113W, strain HOG1, active compounds read low 1.07 | S. cerevisiae deletion strains, locus YLR221C, strain rsa3, active compounds read low 1.01 | S. cerevisiae deletion strains, locus YLR258W, strain gsy2, active compounds read low 1 | S. cerevisiae deletion strains, locus YLR262C, strain YPT6 (second series), active compounds read low 0.974 | S. cerevisiae deletion strains, locus YLR262C, strain YPT6, active compounds read low 1.04 | S. cerevisiae deletion strains, locus YLR268W, strain sec22, active compounds read low 0.982 | S. cerevisiae deletion strains, locus YLR320W, strain mms22, active compounds read low 1.03 | S. cerevisiae deletion strains, locus YLR330W, strain CHS5, active compounds read low 1.01 | S. cerevisiae deletion strains, locus YLR342W, strain FKS1 (second series), active compounds read low 1.01 | S. cerevisiae deletion strains, locus YLR342W, strain FKS1, active compounds read low 1.02 | S. cerevisiae deletion strains, locus YLR357W, strain rsc2, active compounds read low 1.03 | S. cerevisiae deletion strains, locus YLR370C, strain arc18, active compounds read low 0.997 | S. cerevisiae deletion strains, locus YLR371W, strain rom2, active compounds read low 1.01 | S. cerevisiae deletion strains, locus YLR384C, strain iki3, active compounds read low 1.01 | S. cerevisiae deletion strains, locus YLR418C, strain cdc73, active compounds read low 0.949 | S. cerevisiae deletion strains, locus YML016C, strain PPZ1, active compounds read low 1 | S. cerevisiae deletion strains, locus YML032C, strain rad52, active compounds read low 0.996 | S. cerevisiae deletion strains, locus YML120C, strain ndi1, active compounds read low 1.05 | S. cerevisiae deletion strains, locus YML124C, strain tub3, active compounds read low 0.996 | S. cerevisiae deletion strains, locus YMR058W, strain fet3, active compounds read low 1.02 | S. cerevisiae deletion strains, locus YMR078C, strain ctf18, active compounds read low 1.01 | S. cerevisiae deletion strains, locus YMR125W, strain sto1, active compounds read low 1.01 | S. cerevisiae deletion strains, locus YMR129W, active compounds read low 1.02 | S. cerevisiae deletion strains, locus YMR205C, strain PFK2, active compounds read low 1 | S. cerevisiae deletion strains, locus YMR223W, strain ubp8, active compounds read low 0.991 | S. cerevisiae deletion strains, locus YMR231W, strain pep5, active compounds read low 1.02 | S. cerevisiae deletion strains, locus YMR307W, strain GAS1, active compounds read low 1.12 | S. cerevisiae deletion strains, locus YNL067W, strain RPL9B, active compounds read low 0.994 | S. cerevisiae deletion strains, locus YNL071W, strain lat1, active compounds read low 1.01 | S. cerevisiae deletion strains, locus YNL128W, strain TEP1, active compounds read low 1.02 | S. cerevisiae deletion strains, locus YNL153C, strain GIM3, active compounds read low 0.99 | S. cerevisiae deletion strains, locus YNL183C, strain NPR1, active compounds read low 0.981 | S. cerevisiae deletion strains, locus YNL209W, strain ssb2, active compounds read low 1 | S. cerevisiae deletion strains, locus YNL233W, strain BNI4, active compounds read low 0.991 | S. cerevisiae deletion strains, locus YNL248C, strain rpa49, active compounds read low 1 | S. cerevisiae deletion strains, locus YNL250W, strain rad50, active compounds read low 0.994 | S. cerevisiae deletion strains, locus YNL271C, strain bni1, active compounds read low 1 | S. cerevisiae deletion strains, locus YNL298W, strain CLA4, active compounds read low 1.03 | S. cerevisiae deletion strains, locus YNL307C, strain MCK1, active compounds read low 1.01 | S. cerevisiae deletion strains, locus YNL322C, strain KRE1 (second series), active compounds read low 1.02 | S. cerevisiae deletion strains, locus YNL322C, strain KRE1, active compounds read low 1 | S. cerevisiae deletion strains, locus YNR049C, strain mso1, active compounds read low 0.987 | S. cerevisiae deletion strains, locus YNR052C, strain pop2, active compounds read low 1 | S. cerevisiae deletion strains, locus YOL006C, strain TOP1, active compounds read low 0.95 | S. cerevisiae deletion strains, locus YOL012C, strain htz1 0.731 | S. cerevisiae deletion strains, locus YOL147C, strain pex11, active compounds read low 0.998 | S. cerevisiae deletion strains, locus YOR001W, strain rrp6, active compounds read low 0.996 | S. cerevisiae deletion strains, locus YOR061W, strain CKA2, active compounds read low 1.01 | S. cerevisiae deletion strains, locus YOR069W, strain VPS5, active compounds read low 1 | S. cerevisiae deletion strains, locus YOR070C, strain gyp1, active compounds read low 1 | S. cerevisiae deletion strains, locus YOR080W, strain dia2, active compounds read low 1.02 | S. cerevisiae deletion strains, locus YOR083W, strain WHI5, active compounds read low 0.997 | S. cerevisiae deletion strains, locus YOR106W, strain vam3, active compounds read low 1.02 | S. cerevisiae deletion strains, locus YOR136W, strain idh2, active compounds read low 0.995 | S. cerevisiae deletion strains, locus YOR144C, strain elg1, active compounds read low 0.994 | S. cerevisiae deletion strains, locus YOR184W, strain ser1, active compounds read low 0.992 | S. cerevisiae deletion strains, locus YOR231W, strain MKK1, active compounds read low 1.06 | S. cerevisiae deletion strains, locus YOR265W, strain rbl2, active compounds read low 1.01 | S. cerevisiae deletion strains, locus YOR270C, strain vph1, active compounds read low 1.01 | S. cerevisiae deletion strains, locus YOR290C, strain snf2, active compounds read low 0.984 | S. cerevisiae deletion strains, locus YOR316C, strain cot1, active compounds read low 1 | S. cerevisiae deletion strains, locus YPL051W, strain arl3, active compounds read low 1.01 | S. cerevisiae deletion strains, locus YPL055C, strain LGE1, active compounds read low 0.978 | S. cerevisiae deletion strains, locus YPL078C, strain atp4, active compounds read low 0.999 | S. cerevisiae deletion strains, locus YPL106C, strain sse1, active compounds read low 1.03 | S. cerevisiae deletion strains, locus YPL240C, strain hsp82, active compounds read low 1.01 | S. cerevisiae deletion strains, locus YPL256C, strain CLN2, active compounds read low 1.06 | S. cerevisiae deletion strains, locus YPR119W, strain clb2, active compounds read low 1 | S. cerevisiae deletion strains, locus YPR141C, strain kar3, active compounds read low 0.99 | S. cerevisiae deletion strains, locus YPR163C, strain tif3, active compounds read low 1 | S. cerevisiae deletion strains, locus YPR167C, strain met16, active compounds read low 0.998 | S. cerevisiae deletion strains, strain wtn01, active compounds read low 1 | S. cerevisiae strains, strain wild type, active compounds read low 1.01

— PubChem BioAssay AID1159580 (chemical genetic matrix, 2015)
